MPTP inh – mitochondrial permeability transition pore inhibitors, primary screen, biochemical, isolated mouse mitochondria, absorbance; inhibition, % at 10 µM; Ca2+ swelling absorbance, 30 min; 360,000 compounds, 1.4% hits;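 active = inhibition of 50% or more, scaled per plate between neutral and stimulator controls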;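 note: 0% = DMSO wells given calcium and 100% = 1 mM EGTA wells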
Mdm2 MdmX PPI – inhibitors of human Mdm2-MdmX association, primary screen, cell-based, luminescence, split luciferase, SaOS-2, uHTS; SaOS-2 split-luciferase Mdm2/MdmX complementation; inhibition, % at 8 µM; 330,000 compounds, 3% hits;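 active = inhibition of at least 50% at 8 µM in the primary screen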
Target sequence (O15151 whole entry, looked up): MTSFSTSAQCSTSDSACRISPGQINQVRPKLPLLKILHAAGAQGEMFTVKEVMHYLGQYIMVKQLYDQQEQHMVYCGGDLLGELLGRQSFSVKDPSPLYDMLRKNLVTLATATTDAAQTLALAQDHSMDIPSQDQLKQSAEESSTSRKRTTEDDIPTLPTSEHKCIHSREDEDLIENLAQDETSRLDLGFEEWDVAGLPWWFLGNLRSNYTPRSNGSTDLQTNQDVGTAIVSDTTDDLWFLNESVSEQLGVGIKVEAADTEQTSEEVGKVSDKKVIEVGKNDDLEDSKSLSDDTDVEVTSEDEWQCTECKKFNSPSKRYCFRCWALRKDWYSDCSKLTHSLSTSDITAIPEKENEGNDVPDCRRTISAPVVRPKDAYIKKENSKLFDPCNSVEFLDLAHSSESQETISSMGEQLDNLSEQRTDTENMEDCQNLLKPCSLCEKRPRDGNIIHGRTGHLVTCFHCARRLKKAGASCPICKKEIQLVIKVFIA
Target sequence (Q00987 whole entry, looked up): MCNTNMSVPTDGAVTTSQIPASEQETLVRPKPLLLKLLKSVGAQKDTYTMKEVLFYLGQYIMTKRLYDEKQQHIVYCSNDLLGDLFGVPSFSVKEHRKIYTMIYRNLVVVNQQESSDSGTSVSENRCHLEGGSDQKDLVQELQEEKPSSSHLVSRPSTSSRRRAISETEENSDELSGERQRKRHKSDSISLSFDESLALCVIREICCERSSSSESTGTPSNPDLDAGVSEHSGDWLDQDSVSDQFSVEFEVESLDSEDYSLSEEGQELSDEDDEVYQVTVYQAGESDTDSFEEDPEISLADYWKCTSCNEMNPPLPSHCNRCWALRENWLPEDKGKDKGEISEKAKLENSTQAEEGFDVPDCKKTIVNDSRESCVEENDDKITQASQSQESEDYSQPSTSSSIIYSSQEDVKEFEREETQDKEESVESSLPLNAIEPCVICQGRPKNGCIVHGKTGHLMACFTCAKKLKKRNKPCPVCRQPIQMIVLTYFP
CSC inhib – cancer stem cell viability inhibitors, primary screen, luminescence; cancer stem cell-like cells viability; inhibition, % at 7.5 µM; 300,000 compounds, 1.1% hits; AID 2717, 2010; in the data active = inhibition above about 75%; inconclusive = no clear call, values can overlap the other calls; tested in HMLE shEcad cells
Calb FLC – C. albicans growth inhibition with fluconazole, primary screen, CaCi-2 strain, Alamar Blue fluorescence; C. albicans CaCi-2 (fluconazole-resistant clinical isolate) + fluconazole, 48 h; growth inhibition, % (concentration not given with the values); 300,000 compounds, 0.57% hits;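 active = growth inhibition above about 58% in most replicates, limit read from the data, passing the limit was not always enough; inconclusive = exactly half the replicates above a set limit; inactive = most replicates below a set limit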;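 note: all wells also contain fluconazole at 8 µg/ml as a sub-toxic cotreatment; 0% = median of DMSO wells and 100% = median of geldanamycin control wells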
Beta cell apopt – inhibitors of cytokine-induced beta cell apoptosis, primary screen, luminescence; INS-1E cytokine-induced death, ATP luminescence, 48 h; percent of positive-control rescue, neutral wells zero; protection from apoptosis, % (no concentration beside the values); 300,000 compounds, 0.8% hits; AID 435005, 2010;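 active = Every replicate reaches about 75%, or at least half do and their mean reaches it too, limit read from the data; inconclusive = At least half of replicates reach the limit but their mean does not; inactive = Under half of replicates reach the limit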;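 note: 0% = cytokine-treated negative control wells and 100% = positive control rescue; higher means more ATP so stronger rescue from cytokine killing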
The depositor's hits bear a star; ? = inconclusive; . = no result given. An excerpt weighted towards active compounds, which were near 4.8% of everything screened.

SMILES	MPTP inh	Mdm2 MdmX PPI	CSC inhib	Calb FLC	Beta cell apopt
C=CCOc1ccccc1CN1CCC(n2nccc2NC(=O)c2ccccc2)CC1	-2	5	12	-27	2
COc1ccc(NC(=O)CNC(=O)c2nn(-c3ccc(OC)cc3OC)c(=O)c3ccccc23)c(OC)c1	0	6	-42	93*	0
O=C(CN1CCN(c2ccccc2F)CC1)N1CCc2ccccc21	0	-5	-9	-7	2
CN1CCC(OC(=O)c2cccc(Cl)c2)CC1	0	0	117*	-4	-10
CC(=O)NC(CC(=O)OCC(=O)c1ccc(NC(=O)CC(C)C)cc1)c1ccccc1 (stereo unspecified)	0	1	-16	.	-6
CC(C)Oc1cccc(C(=O)NC(=S)Nc2ccccc2N2CCOCC2)c1	-1	29	121*	0	1
O=C(/C=C/c1ccccc1)c1ccc(NC2=NCCCS2)cc1	4	.	66	.	1
O=C(CCNC(=O)c1ccc(Br)cc1)Nc1nccs1	0	2	-8	112*	-1
Cc1[nH]n(C(N)=S)c(=O)c1N=Nc1ccc(S(=O)(=O)N2CCCCCC2)cc1	13	8	-5	104*	7
O=C(Nc1nc(-c2ccccc2)cs1)c1ccccc1F	5	-44	7	-4	8
CNC(=O)c1sc(N2N=C3/C(=C/c4ccccc4)CCCC3C2c2ccccc2)nc1C (stereo unspecified)	-1	34	51	18	98*
C/C(=N\NC(=O)Cn1cc([N+](=O)[O-])cn1)c1ccco1	0	-8	12	-2	-4
COc1ccc2sc(-c3ccc(N(C)C)cc3)c(C#CCCO)c2c1	3	47	122*	.	3
CC(=O)N1CCOCCOCCN(C(C)=O)CCOCCOCC1	0	5	-2	102*	-4
C/C(=N\NC(=O)c1c([N+](=O)[O-])c(C)nn1C)c1ccc(NC(=O)C2CCCC2)cc1	0	48	-6	-3	7
COc1cc(C(=O)NCCNC(=O)c2ccco2)cc(OC)c1OC	-1	.	.	.	.
O=Nc1c(O)n(Cc2ccccc2)c2ccccc12	1	23	-15	-19	-9
O=c1cc2oc3cc(O)c(O)cc3c(-c3ccccc3[N+](=O)[O-])c-2cc1O	30	49	95*	88*	37
Fc1ccc(N/N=C/c2ccncc2)c(F)c1	0	-42	90*	?	3
Cc1ccc(S(=O)(=O)N(C)c2ccc(C(=O)NC3CCCCC3)cc2)cc1	1	.	.	.	.
O=[N+]([O-])c1ccc(N/N=C/c2ccc[nH]2)cc1	10	.	88*	.	4
COC(=O)[C@]12CCCCC=C1N(Cc1ccc3c(c1)OCO3)C(=O)[C@H](CC(=O)NCc1ccc(OC)c(OC)c1)C2	1	.	.	.	.
CC1(C(=O)NS(=O)(=O)c2ccc(F)cc2F)CCN1C(=O)C1(c2ccc(Cl)cc2)CC1 (stereo unspecified)	1	.	.	.	.
COc1ccc(CCN2C(=O)c3ccccc3C2c2nnnn2Cc2ccccc2)cc1OC (stereo unspecified)	0	.	.	.	.
COc1ccc(Nc2nnc(-c3ccccc3)c3ccccc23)cc1C(=O)N1CCCCC1	3	25	97*	21	-1
SMILES	MPTP inh	Mdm2 MdmX PPI	CSC inhib	Calb FLC	Beta cell apopt
C/C(=N\Nc1ncc(Cl)cc1Cl)c1ccccn1	0	.	.	98*	.
CCOc1ccc(C(=O)CCC(=O)N2CCN(c3ccc(O)cc3)CC2)cc1	2	6	81*	.	10
CCC(CO)Oc1cc(NCc2ccccc2)c2ncn(C(C)C)c2c1 (stereo unspecified)	1	9	.	.	-11
COc1ccc(Nc2ncnc3ccccc23)cc1	0	8	2	-14	.
CC(=O)Nc1ccc(N2CCCCC2)c(C(=O)Nc2cccc(C)c2)c1	5	19	-1	94*	-1
O=[N+]([O-])c1cccc(CP(=O)(c2ccccc2)c2ccccc2)c1	-1	-4	-2	.	-3
Cc1ccc(C)c(N2CCN(C(=O)CCCOc3cc(=O)n(C)c4ccccc34)CC2)c1	8	6	-14	15	94*
COc1ccc(/C=C/C(=O)c2ccc(O)cc2)cc1COc1ccc(F)cc1	17	46	97*	19	8
OC(COc1cccc2ccccc12)CN1CCN(c2ccc(Cl)cc2)CC1 (stereo unspecified)	4	24	77*	9	-2
CCOc1ccc2c(c1)-c1c(ssc1=S)C(C)(C)N2C(=O)c1ccco1	1	35	85*	8	11
Cc1ccccc1CN1C(=O)CSCC1(C)C(=O)NC(C)C (stereo unspecified)	0	.	.	.	.
O=[N+]([O-])c1ccc(O)c(/C=N/Nc2ccc(Cl)nn2)c1	6	40	107*	117*	110*
O=C(C[n+]1cc(-c2ccccc2)n2c1CCC2)N1c2ccccc2Sc2ccccc21	3	-9	-14	-2	-1
Cc1nnn(-c2nonc2N)c1C(=O)N/N=C/c1cccc2ccccc12	2	19	-8	-9	3
Cc1ccc(Sc2cc(C)nc(-c3ccccn3)n2)cc1	2	-4	-3	32	87*
CC(C)Cc1ccc(C(C)CC2=CCC(CN(C)C)C2=O)cc1 (stereo unspecified)	11	.	.	.	.
Cc1nn(C)cc1C(C(=O)NC1CCCCC1)N(Cc1ccccc1Cl)C(=O)c1cnccn1 (stereo unspecified)	1	14	-12	78*	-4
Cc1cc(Cl)ccc1NNC(=O)c1c(C)noc1C	1	12	?	82*	-8
CCCN(CC1CC1)c1nc(C)nc(Nc2c(Cl)cc(Cl)cc2Cl)c1Cl	0	41	86*	-5	.
COc1ccc(S(=O)(=O)N2CCN(C(=S)Nc3ccc(S(N)(=O)=O)cc3)CC2)cc1	0	20	-3	-5	-2
CCn1c2ccccc2c2cc(NC(=O)CN(C)CC(=O)Nc3ccc(N4CCOCC4)cc3)ccc21	-1	-23	80*	6	2
Cc1ccc(S(=O)(=O)NC(=O)C2CCCCC2)cc1	0	-5	1	.	-4
O=[N+]([O-])c1ccc(O)c(P(=O)(c2ccccc2)c2ccccc2)c1	1	20	12	100*	-6
COC(=O)N=Nc1c(O)[nH]c2ccc(Br)cc12	3	-11	8	1	-6
CCC(=O)NC(c1ccco1)c1cc(Cl)c2cccnc2c1O (stereo unspecified)	-1	38	-10	90*	24
O=C(N[C@@H]1C/C=C\C[C@@H](CC(=O)N(CCO)Cc2ccccc2)C(=O)NCCOC1=O)OCC1c2ccccc2-c2ccccc21	-1	9	.	.	18
